The supplement of paper PMC4380459

system: tubulin (bovine brain); assay: tubulin polymerization end-point dOD, fold change relative to DMSO vehicle; higher = more polymerization (stabilization); conditions: 50 µM; 60 min; 37 °C
Protocol: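 In-vitro tubulin polymerization assay (Cytoskeleton HTS kit) with 4 mg/ml bovine brain tubulin in G-PEM buffer and compound at 50 uM (0.5% DMSO). Turbidity was read at 340 nm every minute for 1 h at 37 C. The end-point change in OD (dOD) was converted to % fold change relative to the DMSO vehicle (0%), and runs were scaled using DMSO and Taxol controls. The paper calls >20% an effect, 20-40% weak and >40% strong; positive values mean stabilization, negative values destabilization. Scale: negative = destabilization.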

Row | SMILES | tubulin polymerization end-point dOD [%]
1 | COc1ccc(/C=N/NC(=O)c2cccc(F)c2)cc1Br | -16.1
2 | COc1ccc(NC(=O)N(Cc2cc3ccc(C)c(C)c3[nH]c2=O)CC2CCCO2)cc1 (stereo not given) | 33.3
3 | CCN(CC)c1ccc(NC(=O)C2CC=CCC2)cc1 (stereo not given) | -23.9
4 | Cc1ccccc1NC(=O)CSc1nc2cc3c(cc2cc1C)CCC3 | 69.3
5 | Cc1ccc(C(=O)Nc2nc3ccc(Oc4ccccc4)cc3s2)cn1 | 15.6
6 | O=C(Nc1ccc2c(c1)OCCO2)C(=O)Nc1cccc2ncccc12 | -9.86
7 | Cc1ccc(/C=N/NC(=O)c2ccc3c(c2)OCO3)cc1 | -38.5
8 | COc1cc(OC)cc(C(=O)N(Cc2ccccc2OC)Cc2cc3c(C)ccc(C)c3[nH]c2=O)c1 | 12.8
9 | CCc1nc(SCC(=O)Nc2ccc(N(CC)CC)c(C)c2)c2ccccc2n1 | -34
10 | CC(=O)c1c(C)oc2c1cc(NS(=O)(=O)c1ccc(Cl)cc1)c1ccccc12 | 2.59
11 | Nc1c(C(=O)c2ccccc2)sc2nc3c(cc12)CCCC3 | 59.7
12 | O=C(Nc1ncc(Cc2ccc(Cl)cc2)s1)c1cccnc1 | 7.93
13 | Cc1cnc(C(=O)Nc2ncc(Cc3ccc(C#N)cc3)s2)cn1 | -30.4
14 | Cc1ccccc1/C=N/N=C1\NC(=O)C(Cc2ccccc2C)S1 (stereo not given) | -10.8
15 | C=CCc1ccccc1OCC(=O)N/N=C\c1ccc(Cl)cc1 | -25.9
16 | Cc1cccc2cc3c(N)c(C(=O)N4CCCc5ccccc54)sc3nc12 | -46.4
17 | Cc1ccc(/C=N/NC(=O)C2COc3ccccc3O2)s1 (stereo not given) | 5.76
18 | COc1cc(Br)c(-c2cc3cc(Cl)ccc3oc2=O)cc1OC | 77.7
19 | O=C(Nc1ccc2c(c1)OCCO2)C(=O)Nc1ccccc1Cl | 13.5
20 | Cc1cc2nc(/C=C/c3ccsc3)sc2cc1C | 237

Row | SMILES | tubulin polymerization end-point dOD [%]
21 | CCCn1c(NC(=O)C2CC(=O)N(c3ccc4c(c3)OCCO4)C2)nc2ccccc21 (stereo not given) | -4.32
22 | COc1cn(-c2ccccc2)nc1C(=O)N1CCc2ccccc21 | -57.4
23 | CCc1cc2cc3c(cc2nc1SCC(=O)NCCc1ccccc1)OCO3 | 387
24 | Cc1ccc(/C=N/NC(=O)c2c(C)nc3ccc(Cl)cn23)cc1 | -21.2
25 | O=C(Nc1ccc(CNc2ncnc3cc(Cl)ccc23)cc1)C1CC1 | 8.64
26 | Cc1cc2cc3c(cc2nc1SCC(=O)NCCc1ccccc1)OCCO3 | 130
27 | COc1ccc(Cl)cc1NC(=O)CSc1nnc(-c2ccncc2)n1-c1ccccc1 | -50.9
28 | COc1ccc(OC)c(NC(=O)CSc2nc3ccc(OC)cc3cc2C)c1 | -30.7
29 | N#Cc1ccc(N2CC[NH+](Cc3ccc(-c4ccccc4Cl)s3)CC2)nc1 | -56.2
30 | CC(=O)c1c(C)oc2c1cc(NS(=O)(=O)c1ccc(C)cc1)c1ccccc12 | -58.9
31 | COc1ccc2nc(SCC(=O)NCCc3ccc(OC)c(OC)c3)c(C)cc2c1 | -15
32 | CCCC(NC(=O)c1cnc(SC)nc1)c1ccc2c(c1)OCCO2 (stereo not given) | 2.16
33 | Cc1ccc(NC(=O)c2cc(F)c(Cl)cc2Cl)nc1 | -57.6
34 | Cc1cc2nc(/C=C/c3cccs3)sc2cc1C | 43.1
35 | O=C(Nc1ncc(Cc2ccccc2Cl)s1)c1ccncc1 | -29.4
36 | COc1ccc2nc(SCC(=O)Nc3ccccc3OC)c(C#N)cc2c1 | -9.01
37 | O=C(Nc1ncc(Cc2ccccc2Br)s1)c1cccnc1 | -64.1
38 | COc1cc(-c2onc3ccc(Cl)cc23)cc(OC)c1OC | 95.2
39 | O=c1[nH]c(/C=C/c2ccccc2F)nc2ccccc12 | 21.3
40 | Cc1ccc(NC(=S)N(Cc2cc3ccc(C)cc3[nH]c2=O)CC2CCCO2)cc1 (stereo not given) | 97.9
